{"source": "the OligoGym collection", "data": [{"molecular_target": "SULT1A2", "assay": "pooled miR-30 sensor sort-seq; sequence = guide strand", "conditions": "shRNA", "values": [{"sequence": "TAGGAAACCGCCACATCCTTTG", "sensor-assay potency score (higher = more potent)": -0.928}, {"sequence": "TGTGTTTTTCAGAGTCTCCATC", "sensor-assay potency score (higher = more potent)": -0.796}, {"sequence": "ACCCATAGGACACTTCTCCAGC", "sensor-assay potency score (higher = more potent)": -2.4}, {"sequence": "TCCAGCCATGAACTTCTCCAGG", "sensor-assay potency score (higher = more potent)": -1.76}, {"sequence": "TCTTGCACGTGCTGGTACCAGG", "sensor-assay potency score (higher = more potent)": -1.6}, {"sequence": "TTTTTCAGAGTCTCCATCCCTG", "sensor-assay potency score (higher = more potent)": -0.0359}, {"sequence": "TGGTCCATGAACTCCCGGCGGA", "sensor-assay potency score (higher = more potent)": -1.53}, {"sequence": "TTTATTCTGGAGCCTCTTGGTC", "sensor-assay potency score (higher = more potent)": -0.833}, {"sequence": "ATGAGGTCCACAGTCTCCTCTG", "sensor-assay potency score (higher = more potent)": -1}, {"sequence": "TGGGACTTTGAACTCAAGGAAG", "sensor-assay potency score (higher = more potent)": -1.59}]}, {"molecular_target": "SULT6B1", "assay": "pooled miR-30 sensor sort-seq; sequence = guide strand", "conditions": "shRNA", "values": [{"sequence": "TATTAATTCACTGACAATGTGG", "sensor-assay potency score (higher = more potent)": -0.366}, {"sequence": "TATAATATGAACTTAACATTGT", "sensor-assay potency score (higher = more potent)": -0.395}, {"sequence": "TAATTTGTCATAGTGGAGGTGA", "sensor-assay potency score (higher = more potent)": 0.271}, {"sequence": "TGGAATATCGGGGACATCGTTG", "sensor-assay potency score (higher = more potent)": -1.15}, {"sequence": "TACTGCTGTATCTTTAGGGTTT", "sensor-assay potency score (higher = more potent)": -0.446}, {"sequence": "TATTCTCGAAGATAGACCCAGG", "sensor-assay potency score (higher = more potent)": -0.373}, {"sequence": "TATGAACTTAACATTGTCGCCA", "sensor-assay potency score (higher = more potent)": 0.543}, {"sequence": "TGTCCTTTCATGAACTGTCTGA", "sensor-assay potency score (higher = more potent)": 0.266}, {"sequence": "TTATTCTCGAAGATAGACCCAG", "sensor-assay potency score (higher = more potent)": -0.349}, {"sequence": "TAATTCACTGACAATGTGGAGA", "sensor-assay potency score (higher = more potent)": -0.0659}, {"sequence": "TAATATGAACTTAACATTGTCG", "sensor-assay potency score (higher = more potent)": 0.349}, {"sequence": "TGAACTTAACATTGTCGCCATC", "sensor-assay potency score (higher = more potent)": -1.22}]}]}
